{"source": "PubChem BioAssay (NCI)", "note": "This is part of a sample that, as a whole, favours compounds with a hit. Of some 83,000 tested, about 20% had one in any assay.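 Single-concentration screen, 48 h exposure, 96-well plates. Endpoint: percent growth. Below 10 = active.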 A number with no mark means an inactive call. Activity calls are given as the source filed them."}
{"test_system": "COLO 205 colon", "assay": "NCI-60 one-dose screen, 48 h (100 = growth as untreated, 0 = no growth, -100 = all killed)", "settings": "10 µM unless noted", "description": "Cells are grown in 96 well plates and exposed to the test compound for 48 hours. Compounds are tested at a single concentration, which is 10^-5 M for most compounds. The reported endpoint is percent growth (GI% or GIPRCNT), where numbers from 0 - 100% represent growth inhibition, and numbers from -100% - 0 represent cell death. For example, a value of 40 represents 60% growth inhibition. A value of 0 means no net growth occurred over the course of the experiment. A value of -40 indicates 40% of cells at the beginning of the experiment died by the end of the experiment. A value of -100 means all cells are dead at the end of the experiment.\nNCI-60 Human Tumor Cell Lines Screen was performed using the standard one-dose NCI protocol, which is described in more detail at https://dtp.cancer.gov/discovery_development/nci-60/default.htm.\nCompounds with GIPRCNT values below 10 were considered active. Activity score was based on GIPRCNT using the following formula: […]\nScore is 0 for GIPRCNT values of 100 or above, 50 for GIPRCNT values of 0, and 100 for GIPRCNT values of -100."}
{"molecule": "C=C1CC[C@@H]2[C@]3(C)COC(c4cn[nH]c4-c4ccccc4)O[C@@H]3CC[C@@]2(C)[C@@H]1C/C=C1/C(=O)OCC1O", "note": "(stereo not given in full)", "growth": "-10.8% (active)"}
{"molecule": "Nc1nnc(-c2c[nH]c3ccc(Br)cc23)c(-c2c[nH]c3ncc(Br)cc23)n1", "growth": "48.3%"}
{"molecule": "COC1=C[C@]23CCC(=O)N2CCc2cc4c(cc2[C@@H]3[C@@H]1OC(=O)[C@H](C)O)OCO4", "growth": "28.4%"}
{"molecule": "CN(C)CCn1c2ccccc2c2nc3ccc([N+](=O)[O-])cc3nc21", "growth": "3.88% (active)"}
{"molecule": "CC(=O)c1cccc(NC(=O)CCC(=O)NS(=O)(=O)c2ccc(C)cc2)c1", "growth": "113%"}
{"molecule": "COc1cc2c(c(OC)c1OC)C(=O)CC(c1cccc(NC(=O)c3cc(NC(=O)[C@H](CO)NC(=O)OC(C)(C)C)ccc3Cl)c1)O2", "note": "(stereo not given in full)", "growth": "43%"}
{"molecule": "CC12CC[C@@H]3[C@]4(C)COC(c5cn[nH]c5-c5ccc(Cl)cc5)O[C@@H]4CC[C@@]3(C)[C@@H]1CC(C1=CCOC1=O)O2", "note": "(stereo not given in full)", "growth": "10.3%"}
{"molecule": "Cn1cc(-c2nc(N)nnc2-c2c[nH]c3ccc(F)cc23)c2cc(Br)cnc21", "growth": "-82.9% (active)"}
{"molecule": "Cn1cc(-c2nc(N)nnc2-c2c[nH]c3ccc(Br)cc23)c2cccnc21", "growth": "44.5%"}
{"molecule": "CC1(c2cc3cc(Br)ccc3oc2=O)NC(=O)c2c(/C=C/C(=O)OC3CC4CCC3(C)C4(C)C)cccc2N1", "note": "(stereo not given)", "growth": "88.7%"}
{"molecule": "O=C(COc1ccc(NC(=O)Nc2ccc(Cl)c(Cl)c2)cc1)N=Nc1c(O)[nH]c2ccc(Cl)cc12", "growth": "-54.4% (active)"}
{"molecule": "COc1ccc(C2CC(c3ccc(S(=O)(=O)NCCNc4nc(Nc5ccc(F)cc5)nc(N(C)C)n4)cc3)=Nc3c(N)nc(N)nc3N2)cc1", "note": "(stereo not given)", "growth": "82.8%"}
{"molecule": "C#CCOc1cc(N(CC)CC)ccc1C(C(=O)NC(C)(C)C)N(C(=O)C1CCc2cc(F)ccc2O1)c1ccccc1F", "note": "(stereo not given)", "growth": "12.9%"}
{"molecule": "COc1cc(OC)c2c3nc4cc(C)c(C)cc4nc3n(CCN(C)C)c2c1", "growth": "48.4%"}
{"molecule": "Cn1cc(-c2nnc(N)nc2-c2c[nH]c3ccc(Br)cc23)c2cc(Br)cnc21", "growth": "66.6%"}
{"molecule": "COc1ccc(-c2nc(SCC(C)C)nc(NCCc3c[nH]c4ccccc34)c2C#N)cc1", "growth": "76.1%"}
{"molecule": "Nc1n[nH]c2cccc(C#Cc3cccc(NC(=O)c4cccc(Cl)c4)c3)c12", "growth": "19.2%"}
{"molecule": "COc1ccc(C(=O)/C=C/c2ccc3ccccc3c2)cc1S(N)(=O)=O", "growth": "-76.3% (active)"}
{"molecule": "c1ccc(-c2csc(Nc3cccc(Nc4nc(-c5ccccc5)cs4)c3)n2)cc1", "growth": "83.5%"}
{"molecule": "CCOP(=O)(OCCCl)c1nc(-c2ccc(C)cc2)oc1NCc1ccccc1", "note": "(stereo not given)", "growth": "83.5%"}
{"molecule": "COc1cccc(-c2c(C#N)c(-c3ccc(Cl)cc3)nc3n[nH]c(-c4ccc(Cl)cc4)c23)c1", "growth": "3.25% (active)"}
{"molecule": "COc1ccc(/C=N/NC(=O)Cn2nc(Cc3ccc(OC)cc3)c3onc(C)c3c2=O)cc1", "growth": "55.7%"}
{"molecule": "COc1cc(-c2nc3cc(Cl)c(Cl)cc3[nH]2)ccc1OCc1nnc(-c2cccs2)o1", "growth": "81.9%"}
{"molecule": "COc1c(F)ccc(C(=O)Nc2ccc3nc(NC(=O)C4CCCN(S(=O)(=O)c5ccc(Br)s5)C4)sc3c2)c1F", "note": "(stereo not given)", "growth": "101%"}
{"molecule": "COc1ccc(/C=C/c2nc3ccccc3c(=O)n2CC(=O)Nc2ccc(Cl)cc2)cc1", "growth": "74.6%"}
{"molecule": "Cn1cc(NC(=O)c2cc(NC(=O)c3ccc(C#Cc4ccccc4)cc3)cn2C)cc1C(=O)NCCCN1CCOCC1", "growth": "-78.7% (active)"}
{"molecule": "COc1cc2c(c(OC)c1OC)C(=O)CC(c1cccc(NC(=O)c3cccc([N+](=O)[O-])c3)c1)O2", "note": "(stereo not given)", "growth": "51.8%"}
{"molecule": "N/C(=N\\c1nc2ccccc2s1)NC(=O)NCCCCCCO", "growth": "88.1%"}
{"molecule": "COc1cccc(COc2ccc(NC(=O)Nc3ccc(Cl)c(C(F)(F)F)c3)cc2)c1", "growth": "46.2%"}
{"molecule": "O=C(O)c1ccc(-c2ccc(/C=N/NC(=O)c3[nH]c4ccc(Br)cc4c3-c3ccccc3)o2)cc1", "growth": "29.3%"}
{"molecule": "O=C(O)c1ccc(-c2ccc(/C=N/NC(=O)c3[nH]c4ccc(Br)cc4c3-c3ccccc3)s2)cc1", "growth": "23.6%"}
{"molecule": "O=C(N/N=C/c1ccc(-c2ccc(O)cc2)s1)c1[nH]c2ccc(Br)cc2c1-c1ccccc1", "growth": "-32.9% (active)"}
{"molecule": "COc1ccc(C(=O)/C=C/c2c(F)cccc2Cl)cc1S(N)(=O)=O", "growth": "-84.7% (active)"}
{"molecule": "CC1=C(C(=O)OCc2ccccc2)C(c2c(O)cc(O)cc2O)n2c(nc3ccccc32)N1", "note": "(stereo not given)", "growth": "63.5%"}
{"molecule": "Cc1cccc(-c2nc(Nc3cccc(S(N)(=O)=O)c3)c3ccccc3n2)c1", "growth": "51.9%"}
{"molecule": "CN(C)c1nc(NCCNS(=O)(=O)c2ccc(C3=Nc4c(N)nc(N)nc4NC(c4ccccc4)C3)cc2)nc(Nc2ccc(F)cc2)n1", "note": "(stereo not given)", "growth": "44%"}
{"molecule": "O=C(NNc1nc2cc(F)ccc2n2c(C(=O)N3CCN(C4CC4)CC3)ccc12)c1ncccn1", "growth": "7.77% (active)"}
{"molecule": "CCCCNC(=S)Nc1ccc(OCc2nc3ccccc3[nH]2)cc1", "growth": "95.6%"}
{"molecule": "COc1ccc(C(=O)/C=C/c2cccc(Cl)c2Cl)cc1S(N)(=O)=O", "growth": "-79.3% (active)"}
{"molecule": "N#Cc1ccc(C(=O)Nn2c(N)cc3ccccc3c2=O)cc1", "growth": "112%"}
